Assay results: the supplement of paper PMC10849652
About 8,800 targets were measured; listed, in parts, are those with a hit and a random draw of the rest. About 0.5% of all pairs of compound and target were hits. Unmarked numbers belong to inactive results.

How the values were obtained:
Assay in all cases: log2 fold change, soluble protein after heating vs DMSO (PISA); higher = thermal stabilisation; K562 lysate, 10 uM; active = over 0.2 and 3.5 SD of the protein, either way, in both replicates (recomputed)
[1] = compound: CS(=O)(=O)CCNCc1ccc(-c2ccc3ncnc(Nc4ccc(OCc5cccc(F)c5)c(Cl)c4)c3c2)o1 [lapatinib]
Summary of the method: (§1)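 To prepare the extract, K562 pellets were dounce-homogenised in PBS pH 7.4 with 1 mM MgCl2, giving crude material at 1 mg/mL protein. This was treated with 10 μM compound for 30 min, then heated in aliquots for 3 min over 48°C-58°C before pooling and addition of NP-40 to 0.5% at 4°C. Centrifugation at 21,000xg for 90 min left soluble protein in the supernatant, which TMTpro 16plex LC-MS/MS quantified with equalised channel sums. Results are log-two fold changes in thermal stability compared with solvent controls, from duplicates.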

[2] = compound: CS(=O)(=O)N1CCN(Cc2cc3nc(-c4cccc5[nH]ncc45)nc(N4CCOCC4)c3s2)CC1 [pictilisib]
Summary of the method: as §1

[3] = compound: C[C@@H](Oc1cc(-c2cnn(C3CCNCC3)c2)cnc1N)c1c(Cl)ccc(F)c1Cl [crizotinib]
Summary of the method: as §1

[4] = compound: C[C@H](C1=CC=C(C=C1)C(=O)NC2=C3C=CNC3=NC=C2)N
Summary of the method: as §1

[5] = compound: C[C@H](Nc1ncnc2nc[nH]c12)c1cc2cccc(Cl)c2c(=O)n1-c1ccccc1 [duvelisib]
Summary of the method: as §1

[6] = compound: Cc1cc(Nc2cc(CN3CCOCC3)c3nc(C)c(Cc4ccc(Cl)cc4F)n3n2)n[nH]1 [gandotinib]
Summary of the method: as §1

[7] = compound: Cc1cc(Nc2cc(N3CCN(C)CC3)nc(Sc3ccc(NC(=O)C4CC4)cc3)n2)n[nH]1 [tozasertib]
Summary of the method: as §1

[8] = compound: Cc1ccc(-n2nc(C(C)(C)C)cc2NC(=O)Nc2ccc(OCCN3CCOCC3)c3ccccc23)cc1 [doramapimod]
Summary of the method: as §1

[9] = compound: Cc1ccc(NC(=O)c2ccc(CN3CC[C@H](N(C)C)C3)c(C(F)(F)F)c2)cc1Nc1nccc(-c2cncnc2)n1 [bafetinib]
Summary of the method: as §1

[10] = compound: Cc1cccc(CC(=O)N2CCc3c2ccc(-c2cn(C)c4ncnc(N)c24)c3F)n1
Summary of the method: as §1

[11] = compound: Cc1cn(-c2cc(NC(=O)c3ccc(C)c(Nc4nccc(-c5cccnc5)n4)c3)cc(C(F)(F)F)c2)cn1 [nilotinib]
Summary of the method: as §1

[12] = compound: Cc1nc(Nc2n[nH]c3c2CN(C(=O)N[C@H](CN(C)C)c2ccccc2)C3(C)C)c2sccc2n1
Summary of the method: as §1

[13] = compound: Cc1nc(Nc2ncc(C(=O)Nc3c(C)cccc3Cl)s2)cc(N2CCN(CCO)CC2)n1 [dasatinib]
Summary of the method: as §1

[14] = compound: Cc1ncc(-c2ccnc(Nc3ccc(S(C)(=O)=O)cc3)n2)n1C(C)C
Summary of the method: as §1

[15] = compound: Cn1cc(-c2ccc3c(c2)CCN3C(=O)Cc2cccc(C(F)(F)F)c2)c2c(N)ncnc21
Summary of the method: as §1

[16] = compound: Cn1cc(CNCC2CCN(c3ncc(C(=O)NO)cn3)CC2)c2ccccc21 [quisinostat]
Summary of the method: as §1

[17] = compound: Cn1cncc1[C@@](N)(c1ccc(Cl)cc1)c1ccc2c(c1)c(-c1cccc(Cl)c1)cc(=O)n2C [tipifarnib]
Summary of the method: as §1

[18] = compound: NC(=O)Nc1cc(-c2cccc(F)c2)sc1C(=O)N[C@H]1CCCNC1
Summary of the method: as §1

[19] = compound: NC(=O)c1cnc(N[C@@H]2CCCC[C@@H]2N)nc1Nc1cccc(-n2nccn2)c1
Summary of the method: as §1

[20] = compound: NC1(c2ccc(-c3nc4ccn5c(=O)[nH]nc5c4cc3-c3ccccc3)cc2)CCC1
Summary of the method: as §1

UniProt Q9UQE7, sequence (Q9UQE7 whole entry, looked up): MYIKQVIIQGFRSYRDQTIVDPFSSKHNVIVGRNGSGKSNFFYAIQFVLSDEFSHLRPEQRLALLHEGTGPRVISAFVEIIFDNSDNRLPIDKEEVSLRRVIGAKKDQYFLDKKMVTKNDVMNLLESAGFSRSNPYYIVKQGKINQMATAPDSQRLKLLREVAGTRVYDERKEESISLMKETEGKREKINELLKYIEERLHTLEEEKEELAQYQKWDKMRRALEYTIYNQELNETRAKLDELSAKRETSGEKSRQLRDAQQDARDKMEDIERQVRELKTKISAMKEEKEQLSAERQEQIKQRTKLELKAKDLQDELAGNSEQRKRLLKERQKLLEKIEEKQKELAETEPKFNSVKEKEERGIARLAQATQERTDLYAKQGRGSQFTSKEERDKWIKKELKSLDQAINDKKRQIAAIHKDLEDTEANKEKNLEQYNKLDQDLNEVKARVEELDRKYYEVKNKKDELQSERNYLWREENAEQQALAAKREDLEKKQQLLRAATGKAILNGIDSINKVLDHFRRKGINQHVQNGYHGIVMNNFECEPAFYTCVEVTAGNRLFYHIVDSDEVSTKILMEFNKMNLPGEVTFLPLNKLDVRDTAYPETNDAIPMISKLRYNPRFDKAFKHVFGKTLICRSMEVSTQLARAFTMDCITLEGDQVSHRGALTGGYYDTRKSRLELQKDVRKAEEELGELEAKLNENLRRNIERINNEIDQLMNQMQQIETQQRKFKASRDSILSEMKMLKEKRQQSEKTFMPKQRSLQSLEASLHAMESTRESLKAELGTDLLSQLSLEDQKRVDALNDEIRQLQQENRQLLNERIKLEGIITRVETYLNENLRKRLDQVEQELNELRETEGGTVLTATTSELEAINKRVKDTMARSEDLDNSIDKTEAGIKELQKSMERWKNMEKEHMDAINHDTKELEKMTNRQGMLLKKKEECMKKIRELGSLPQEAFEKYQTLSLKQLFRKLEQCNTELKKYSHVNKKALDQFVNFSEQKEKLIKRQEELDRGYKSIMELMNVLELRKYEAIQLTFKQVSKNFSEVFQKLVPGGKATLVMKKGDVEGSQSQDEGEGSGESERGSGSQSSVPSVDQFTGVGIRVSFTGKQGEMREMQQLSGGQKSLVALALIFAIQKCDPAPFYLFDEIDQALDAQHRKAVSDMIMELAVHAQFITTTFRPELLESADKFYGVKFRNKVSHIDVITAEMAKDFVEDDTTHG
UniProt P62316, sequence (P62316 whole entry, looked up): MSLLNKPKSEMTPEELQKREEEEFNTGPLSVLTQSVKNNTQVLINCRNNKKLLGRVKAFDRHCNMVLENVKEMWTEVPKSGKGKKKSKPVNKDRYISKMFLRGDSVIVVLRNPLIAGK
UniProt Q16563, sequence (Q16563 whole entry, looked up): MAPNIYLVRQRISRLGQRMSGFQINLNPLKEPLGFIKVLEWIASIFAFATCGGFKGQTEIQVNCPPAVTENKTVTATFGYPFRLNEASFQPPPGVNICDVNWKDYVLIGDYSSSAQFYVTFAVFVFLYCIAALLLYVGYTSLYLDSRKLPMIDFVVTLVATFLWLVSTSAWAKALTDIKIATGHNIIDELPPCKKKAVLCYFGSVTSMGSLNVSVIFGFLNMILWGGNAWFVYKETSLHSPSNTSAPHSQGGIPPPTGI
UniProt P51532, sequence (P51532 whole entry, looked up): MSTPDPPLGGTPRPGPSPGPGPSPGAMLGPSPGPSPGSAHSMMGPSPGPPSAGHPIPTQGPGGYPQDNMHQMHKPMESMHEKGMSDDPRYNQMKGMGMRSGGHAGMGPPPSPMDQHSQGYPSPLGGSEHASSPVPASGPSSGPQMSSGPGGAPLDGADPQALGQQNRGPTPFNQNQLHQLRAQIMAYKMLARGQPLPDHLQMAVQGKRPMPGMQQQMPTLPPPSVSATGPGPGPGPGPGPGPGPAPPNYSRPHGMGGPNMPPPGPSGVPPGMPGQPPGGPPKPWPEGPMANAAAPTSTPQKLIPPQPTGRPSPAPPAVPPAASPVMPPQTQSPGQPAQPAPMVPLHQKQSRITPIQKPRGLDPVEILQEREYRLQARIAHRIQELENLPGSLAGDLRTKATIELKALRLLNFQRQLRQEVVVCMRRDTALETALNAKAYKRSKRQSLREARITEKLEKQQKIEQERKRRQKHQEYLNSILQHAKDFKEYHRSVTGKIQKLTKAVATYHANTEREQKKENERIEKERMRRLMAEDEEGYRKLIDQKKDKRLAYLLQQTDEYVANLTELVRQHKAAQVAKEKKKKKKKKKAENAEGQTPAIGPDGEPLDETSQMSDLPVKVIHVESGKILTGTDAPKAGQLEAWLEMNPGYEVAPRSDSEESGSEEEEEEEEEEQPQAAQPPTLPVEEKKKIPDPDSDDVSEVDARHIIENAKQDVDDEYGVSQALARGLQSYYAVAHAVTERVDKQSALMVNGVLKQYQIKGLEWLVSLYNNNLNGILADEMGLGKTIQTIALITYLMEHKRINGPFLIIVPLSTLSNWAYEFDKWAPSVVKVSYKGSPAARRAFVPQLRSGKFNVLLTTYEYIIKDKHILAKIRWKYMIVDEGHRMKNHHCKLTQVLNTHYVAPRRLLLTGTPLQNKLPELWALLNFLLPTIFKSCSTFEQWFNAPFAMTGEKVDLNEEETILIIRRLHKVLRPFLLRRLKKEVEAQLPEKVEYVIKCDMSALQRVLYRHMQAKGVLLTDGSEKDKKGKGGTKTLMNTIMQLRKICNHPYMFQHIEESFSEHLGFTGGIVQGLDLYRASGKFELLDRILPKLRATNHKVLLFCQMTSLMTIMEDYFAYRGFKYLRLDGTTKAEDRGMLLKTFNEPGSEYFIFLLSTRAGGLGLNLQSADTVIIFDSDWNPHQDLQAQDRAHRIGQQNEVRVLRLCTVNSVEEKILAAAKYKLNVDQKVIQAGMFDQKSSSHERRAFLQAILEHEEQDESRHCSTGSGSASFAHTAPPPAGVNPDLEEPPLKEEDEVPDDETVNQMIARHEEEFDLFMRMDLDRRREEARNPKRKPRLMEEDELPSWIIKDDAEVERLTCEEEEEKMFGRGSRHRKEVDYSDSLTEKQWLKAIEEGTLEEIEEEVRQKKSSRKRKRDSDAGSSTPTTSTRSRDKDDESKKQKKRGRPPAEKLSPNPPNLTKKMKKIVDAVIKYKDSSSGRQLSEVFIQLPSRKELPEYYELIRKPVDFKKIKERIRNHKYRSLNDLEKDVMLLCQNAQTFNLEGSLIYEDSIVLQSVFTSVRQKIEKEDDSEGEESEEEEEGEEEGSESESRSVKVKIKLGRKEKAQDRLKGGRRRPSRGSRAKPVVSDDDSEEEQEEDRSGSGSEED
UniProt O95347, sequence (O95347 whole entry, looked up): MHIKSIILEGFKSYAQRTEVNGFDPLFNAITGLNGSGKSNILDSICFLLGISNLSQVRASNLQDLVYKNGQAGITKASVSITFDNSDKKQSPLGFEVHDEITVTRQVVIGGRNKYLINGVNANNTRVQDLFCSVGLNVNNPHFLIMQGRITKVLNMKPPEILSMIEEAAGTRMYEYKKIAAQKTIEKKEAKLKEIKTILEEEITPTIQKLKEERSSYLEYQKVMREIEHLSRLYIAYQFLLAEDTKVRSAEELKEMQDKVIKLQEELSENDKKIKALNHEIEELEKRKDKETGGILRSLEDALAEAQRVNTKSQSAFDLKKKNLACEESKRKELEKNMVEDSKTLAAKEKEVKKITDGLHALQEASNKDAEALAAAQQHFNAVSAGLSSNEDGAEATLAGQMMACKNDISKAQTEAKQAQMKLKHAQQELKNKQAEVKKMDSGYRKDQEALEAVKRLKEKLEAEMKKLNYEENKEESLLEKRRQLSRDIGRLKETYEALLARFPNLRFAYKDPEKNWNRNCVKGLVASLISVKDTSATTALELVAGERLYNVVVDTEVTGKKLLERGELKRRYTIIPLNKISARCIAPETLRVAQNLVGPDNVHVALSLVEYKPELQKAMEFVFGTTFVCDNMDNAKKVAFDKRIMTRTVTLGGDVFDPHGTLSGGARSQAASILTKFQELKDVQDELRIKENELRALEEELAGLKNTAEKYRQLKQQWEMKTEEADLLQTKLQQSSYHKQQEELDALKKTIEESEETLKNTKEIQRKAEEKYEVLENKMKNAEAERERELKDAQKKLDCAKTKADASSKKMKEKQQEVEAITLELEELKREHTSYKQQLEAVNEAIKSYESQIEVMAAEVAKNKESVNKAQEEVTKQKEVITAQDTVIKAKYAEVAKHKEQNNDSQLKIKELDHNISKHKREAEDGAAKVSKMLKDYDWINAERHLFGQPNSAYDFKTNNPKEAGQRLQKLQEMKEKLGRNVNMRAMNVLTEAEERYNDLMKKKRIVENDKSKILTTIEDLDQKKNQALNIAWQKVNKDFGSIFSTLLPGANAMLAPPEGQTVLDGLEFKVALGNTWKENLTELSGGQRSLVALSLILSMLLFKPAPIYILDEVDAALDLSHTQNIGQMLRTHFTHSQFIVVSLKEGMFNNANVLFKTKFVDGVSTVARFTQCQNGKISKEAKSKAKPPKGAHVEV
UniProt Q9H2V7, sequence (Q9H2V7 whole entry, looked up): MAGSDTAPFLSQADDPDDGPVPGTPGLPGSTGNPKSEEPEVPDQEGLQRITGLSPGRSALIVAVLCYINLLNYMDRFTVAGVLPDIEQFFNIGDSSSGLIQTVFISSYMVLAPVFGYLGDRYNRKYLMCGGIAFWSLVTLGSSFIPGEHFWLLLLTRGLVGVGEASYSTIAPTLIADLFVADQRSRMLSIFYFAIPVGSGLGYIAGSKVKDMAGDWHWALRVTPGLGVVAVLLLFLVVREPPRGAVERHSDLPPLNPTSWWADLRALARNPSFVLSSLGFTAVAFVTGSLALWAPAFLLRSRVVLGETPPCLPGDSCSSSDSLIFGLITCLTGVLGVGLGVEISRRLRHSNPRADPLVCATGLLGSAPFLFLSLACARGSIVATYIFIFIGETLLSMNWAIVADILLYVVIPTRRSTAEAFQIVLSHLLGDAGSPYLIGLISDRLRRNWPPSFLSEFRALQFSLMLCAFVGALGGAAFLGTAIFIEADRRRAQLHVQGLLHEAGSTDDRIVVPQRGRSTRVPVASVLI

Row | Target | log2 fold change [1] | log2 fold change [2] | log2 fold change [3] | log2 fold change [4] | log2 fold change [5] | log2 fold change [6] | log2 fold change [7] | log2 fold change [8] | log2 fold change [9] | log2 fold change [10] | log2 fold change [11] | log2 fold change [12] | log2 fold change [13] | log2 fold change [14] | log2 fold change [15] | log2 fold change [16] | log2 fold change [17] | log2 fold change [18] | log2 fold change [19] | log2 fold change [20]
1 | SPG11 (UniProt Q96JI7) | -0.163 | -0.021 | -0.102 | -0.049 | 0.048 | 0 | 0.047 | 0.024 | 0.138 | -0.009 | -0.024 | 0.026 | -0.052 | 0.026 | 0.025 | -0.048 | -0.007 | -0.017 | 0.05 | -0.046
2 | STK36 (UniProt Q9NRP7) | -0.213 | -0.007 | -0.833 | -0.551 | 0.191 | 0.284 | 0 | 0.202 | -0.322 | 0.398 | 0.081 | -0.179 | -0.142 | -0.02 | -0.113 | -1.31 (active) | -0.059 | 0.059 | 0.117 | -0.265
3 | SLC20A1 (UniProt Q8WUM9) | -0.002 | -0.065 | -0.009 | 0.016 | 0.038 | -0.016 | -0.006 | 0.042 | -0.075 | -0.013 | -0.021 | -0.001 | -0.023 | -0.03 | 0.007 | -0.048 | -0.007 | -0.034 | 0.05 | -0.099
4 | SMARCA4 (UniProt P51532) | -0.029 | -0.008 | -0.01 | -0.009 | -0.003 | -0.022 | 0.012 | 0.008 | -0.008 | 0.054 | -0.002 | 0.023 | -0.042 | -0.019 | 0.004 | -0.029 | -0.018 | 0.043 | 0.004 | -0.024
5 | SLC25A25 isoform 3 (UniProt Q6KCM7) | -0.004 | 0.021 | -0.039 | 0.013 | -0.014 | -0.047 | 0 | 0.015 | 0.013 | 0.043 | 0.027 | -0.015 | 0.03 | -0.063 | 0.031 | -0.038 | -0.006 | 0.021 | 0.007 | -0.025
6 | SSB (UniProt E7ERC4) | -0.151 | -0.15 | -0.103 | 1.41 (active) | 0.141 | -0.263 | -0.028 | 0.032 | -0.271 | -0.121 | -0.059 | 0.165 | 0.007 | 0.198 | -0.078 | -0.198 | 0.171 | 0.152 | -0.108 | -0.128
7 | SMC3 (UniProt Q9UQE7) | 0.007 | 0.006 | 0.011 | 0.037 | -0.01 | -0.013 | 0.001 | -0.007 | -0.021 | -0.012 | 0 | -0.01 | 0.024 | 0.013 | 0.024 | 0.023 | 0.002 | 0 | -0.003 | 0.016
8 | SURF2 (UniProt Q15527) | -0.005 | -0.049 | -0.031 | -0.008 | 0.014 | 0.092 | -0.061 | -0.018 | -0.055 | 0.111 | -0.192 | -0.052 | -0.045 | 0.195 | -0.031 | -0.054 | 0.066 | -0.036 | 0.014 | 
9 | SNRPD2 (UniProt P62316) | 0.017 | -0.01 | 0.016 | -0.055 | 0.018 | 0.057 | -0.014 | -0.009 | 0.078 | 0.052 | 0.014 | 0.015 | 0.024 | 0.015 | -0.02 | 0.007 | 0.014 | -0.027 | 0 | -0.002
10 | SH3GL3 isoform 3 (UniProt Q99963) | -0.07 | -0.087 | -0.04 | -0.548 (active) | -0.005 | 0.326 | 0.028 | 0.016 | -0.147 | 0.446 (active) | -0.075 | -0.113 | -0.067 | 0.096 | -0.007 | -0.033 | 0.029 | 0.075 | 0.024 | -0.011
11 | SYPL1 (UniProt Q16563) | 0.015 | -0.025 | -0.001 | -0.376 (active) | 0.004 | 0.16 | -0.028 | -0.009 | -0.034 | 0.163 | -0.005 | -0.006 | 0.013 | 0.025 | -0.014 | -0.075 | 0.034 | -0.002 | -0.013 | -0.044
12 | SPNS1 (UniProt Q9H2V7) | 0.025 | -0.038 | -0.004 | -0.042 | 0.04 | 0.032 | -0.073 | 0.014 | -0.054 | 0.052 | 0.04 | -0.025 | 0 | -0.017 | 0.028 | -0.039 | 0.069 | -0.032 | 0.013 | -0.005
13 | SLC26A6 (UniProt Q9BXS9) | -0.009 | 0.05 | -0.023 | 0.016 | 0.067 | 0.051 | 0.047 | -0.003 | -0.003 | 0.118 | 0.057 | 0.05 | -0.4 | 0.164 | -0.154 | 0.006 | 0.05 | 0.033 | 0.054 | -0.128
14 | TAOK2 (UniProt Q9UL54) | -0.049 | -0.054 | -0.081 | -0.136 | -0.002 | 0.07 | -0.026 | 0.046 | -0.004 | 0.261 | 0.033 | -0.069 | -0.231 | 0.012 | 0.052 | -0.516 (active) | 0.033 | 0.022 | -0.008 | 
15 | SMC2 (UniProt O95347) | -0.019 | 0.013 | -0.028 | 0.121 | -0.009 | -0.177 | 0.014 | 0.037 | -0.02 | -0.059 | -0.017 | -0.005 | -0.036 | 0.007 | 0.025 | -0.023 | 0.024 | 0.034 | 0.017 | -0.003
16 | TAF1B (UniProt Q53T94) | 0.012 | 0.062 | -0.036 | -0.058 | 0.34 | -0.157 | 0.304 | 0.017 | -0.004 | 0.134 | -0.061 | -0.067 | -0.174 | -0.105 | 0.635 | -0.064 | -0.103 | 0.017 | 0.015 | 
